Source: the supplement of paper PMC6555819

Assays:
Test in all cases: PBM binding z-score (relative to random genomic background probes); higher = stronger binding; sequences stand for … in GC…GCGATTGACAGCGTAGAATGAAGG
[1] = tested on: PPARg:RXRa DBDmut IVT, anti-RXR (DBD mutation: RXRa K156A/R161A, NR concentration 270 nM, RXRa partner concentration 90 nM)
In short: (§1)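 For binding z-scores, the reference was random background probes on custom Agilent 4×180K protein-binding microarrays. These arrays were incubated 1 h with ligand-free nuclear receptor dimers in PBS pH 7.4, 2% milk, 0.02% Triton X-100, 1 mM DTT, 0.2 mg/mL BSA and 0.4 mg/ml salmon testes DNA. Fluorescence was scanned after antibody detection of each partner (one per run) and regression-normalized.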

[2] = tested on: PPARg:RXRa IVT, anti-PPARg (NR concentration 270 nM, RXRa partner concentration 90 nM)
In short: as §1

[3] = tested on: PPARg DBDmut IVT, anti-PPARg (DBD mutation: PPARg1 K132A/R137A, NR concentration 270 nM)
In short: as §1

[4] = tested on: PPARg homodimer (NR concentration 180 nM)
In short: as §1

[5] = tested on: PXR:RXRa (NR concentration 270 nM, RXRa partner concentration 90 nM)
In short: as §1

[6] = tested on: PXR homodimer (NR concentration 270 nM)
In short: as §1

[7] = tested on: RARa:RXR (NR concentration 270 nM, RXRa partner concentration 90 nM)
In short: as §1

[8] = tested on: RARa homodimer (NR concentration 270 nM)
In short: as §1

[9] = tested on: RARb:RXRa (NR concentration 270 nM, RXRa partner concentration 90 nM)
In short: as §1

Row | Sequence | PBM binding z-score [1] | PBM binding z-score [2] | PBM binding z-score [3] | PBM binding z-score [4] | PBM binding z-score [5] | PBM binding z-score [6] | PBM binding z-score [7] | PBM binding z-score [8] | PBM binding z-score [9]
1 | CGAAATAGGTCACCAGGACAGTGAAGAGGTTGGA | 7.94 | 8.03 | 1.09 | 1.95 | 2.67 | 0.221 | 3.82 | 1.35 | 4.78
2 | CGAACTAGGTCACCAGGACAGCGAAGAGGTTGGA | 7.82 | 8.67 | 0.871 | 2.15 | 1.34 | -0.232 | 2.32 | 0.196 | 4.21
3 | CGATCTAGGTCACCAGGACAGTGAAGAGGTTGGA | 8.32 | 8.59 | 0.925 | 1.88 | 1.46 | -0.089 | 2.44 | -0.0617 | 4.03
4 | CGAACTAGATCAAAGGACAGTGAAAGGCGACGTA | 1.68 | 1.44 | -0.617 | 0.388 | -0.456 | -0.201 | -0.579 | 0.383 | 0.915
5 | ATATGTAGGTTAGGTTCATTCAGAAAGTAGGGAA | 6.23 | 5.61 | 2.4 | 1.77 | 2.89 | 2.26 | 2.24 | 1.68 | 1.5
6 | CGAACTAGGTCACCAGGGCAGTGAAGAGGTTGGA | 8.17 | 8.88 | 0.642 | 1.95 | 1.7 | -0.014 | 2.53 | 0.458 | 4.22
7 | CGAACTAGGTCACCAGGACATTGAAGAGGTTGGA | 7.89 | 8.55 | 0.336 | 1.53 | 1.66 | 0.175 | 2.53 | 0.511 | 4.21
8 | ATATGTAGGTTAGGGTCATTAAGAAAGTAGGGAA | 6.33 | 6.81 | 3.64 | 3.28 | 3.9 | 1.85 | 4.79 | 1.97 | 3.32
9 | CGAACTAGGTGAAAGGACAGTGAAAGGCGACGTA | 7.36 | 7.28 | 1.83 | 1.93 | -0.398 | -0.114 | -0.0573 | -0.695 | 1.54
10 | CGAACTATGTCAAAGGACAGTGAAAGGCGACGTA | 3.02 | 3.26 | 0.207 | 0.527 | -0.558 | -0.587 | -0.379 | -0.181 | 1.45
11 | CGGACTAGGTCAAAGGACAGTGAAAGGCGACGTA | 7.7 | 7.9 | 0.294 | 1.67 | 1.11 | -0.218 | 2.41 | 0.208 | 3.69
12 | CGAACTGGGTCAAAGGACAGTGAAAGGCGACGTA | 7.3 | 7.89 | -0.0176 | 0.919 | 1.21 | -0.282 | 2.12 | -0.262 | 3.44
13 | CAAACTAGGTCAAAGGACAGTGAAAGGCGACGTA | 8 | 8.6 | 4.51 | 2.88 | 1.45 | 0.371 | 2.48 | 0.774 | 3.99
14 | CGAACTAGGTCTCCAGGACAGTGAAGAGGTTGGA | 4.77 | 4.03 | -0.626 | 0.0186 | -0.409 | -0.39 | -0.238 | -0.356 | 0.216
15 | CGAACTAGGTCACCAGGACTGTGAAGAGGTTGGA | 8.46 | 8.71 | 1.86 | 3.94 | 1.55 | -0.354 | 2.79 | 0.25 | 4.27
